In all, about 360,000 compounds went through this assay and about 11,000 (3.1%) were called active. Another 2% or so got no clear call; they are omitted. What follows is part of a selection rich in actives, with near analogues and random picks from the rest. Unmarked numbers belong to inactive results. Rule as the data show it: active = fluorescence intensity above about 16000; inconclusive = no clear call, values can overlap the other calls; inactive = below that.
Assay: compound fluorescence in toxin protease inhibitor counterscreen, primary screen, artefact control for toxin protease inhibitor project, biochemical, multiplex microsphere, HTS (AID 624483)
Details: compound autofluorescence counterscreen, microsphere flow cytometry; active compounds read high

In the case of N/C(=N\OC(=O)CCC1CCCCC1)c1ccccn1, the fluorescence intensity is reported as 16300 (active).
For COc1ccccc1C(=O)C(O)c1ccccc1OC (centres undefined), the fluorescence intensity was 20300 (active).
With CC(=O)Nc1ccccc1C(=O)C(=O)Nc1ccc(F)cc1 the fluorescence intensity was 19600 (active).
In the case of O=C(Cc1ccccc1)N/N=C/c1ccc(Cl)cc1Cl, the fluorescence intensity is reported as 23400 (active).
With CCOC(=O)C1CCN(c2ncnc3c2oc2ccc(Br)cc23)CC1 the fluorescence intensity was 22700 (active).
With C=CCn1c(SCc2csc(C)n2)nc2scc(-c3ccc(C)o3)c2c1=O the fluorescence intensity was 21100 (active).
For CCC(C)NC(=O)CSC1=Nc2ccccc2C2=NC(CCC(=O)NCc3ccco3)C(=O)N12 (centres undefined), the fluorescence intensity was 19500 (active).
For O=c1c2ccccc2nnn1CSc1nnnn1-c1ccccc1, the fluorescence intensity was 16800 (active).
In the case of COC(=O)c1ccccc1NC(=O)C1CCN(S(=O)(=O)c2cc(OC)ccc2OC)CC1, the fluorescence intensity is reported as 16400 (active).
With COc1ccccc1N1CCN(C(=O)c2cc(-c3ccc(Cl)c(Cl)c3)on2)CC1 the fluorescence intensity was 16600 (active).
With O=C(NCc1ccco1)c1cc2sccc2n1Cc1ccc(F)cc1 the fluorescence intensity was 20800 (active).
With O=C(NCCc1ccccn1)c1ccc(COc2ccccc2)o1 the fluorescence intensity was 19400 (active).
In the case of CCCCCOC(=O)C1=C(C)Nc2nnnn2C1c1ccc(OC)c(OC)c1OC (centres undefined), the fluorescence intensity is reported as 21200 (active).
For CCOc1ccc(S(=O)(=O)Nc2nc3cc(OC)ccc3s2)cc1, the fluorescence intensity was 20400 (active).
With CCOC(=O)c1ccc(NC(=O)CSc2nnc(COc3ccccc3OC)n2C)cc1 the fluorescence intensity was 23600 (active).
For COc1cc(OC)cc(-c2nc3nc(C)c(CCC(=O)NCc4ccco4)c(C)n3n2)c1, the fluorescence intensity was 21000 (active).
In the case of Cc1ccc(S(=O)(=O)N2CCC(C(=O)OCC(=O)N3CC(=O)Nc4ccccc43)CC2)cc1, the fluorescence intensity is reported as 23100 (active).
For O=c1c([N+](=O)[O-])cc(C(F)(F)F)cn1Cc1cccc(Cl)c1, the fluorescence intensity was 22600 (active).
With CN(C)/C=C/c1c(C#N)c(=O)ncn1Cc1ccccc1 the fluorescence intensity was 22600 (active).

First: COc1ccccc1OCC(=O)O/N=C(\N)c1ccccn1
Second: O=C(CNC(=O)COc1ccccc1)NCCc1ccccn1
The fluorescence intensity of the first is higher: 6210 for the first, 3410 for the second.

First: N/C(=N\OC(=O)CC1CCCCC1)c1ccccc1
Second: CC1(C(=O)NS(=O)(=O)c2ccc(Cl)cc2)CCN1C(=O)CC1CCCC1 (centres undefined)
The fluorescence intensity of the first is lower: 2550 for the first, 3020 for the second.

Going from COc1ccccc1C(=O)c1ccccc1C(=O)c1ccccc1 to COc1ccccc1C(=O)Nc1ccc(Nc2ccccc2)cc1, the fluorescence intensity rises from 4030 to 4350.

Going from O=C(Nc1ccccc1)c1ccccc1NC(=O)C(F)(F)F to CC(=O)Nc1ccccc1C(=O)OCC(=O)c1cccc2ccccc12, the fluorescence intensity falls from 9920 to 4440.

First: CCNC(=S)Nc1ccc2c(c1)c(=O)n(C)n2Cc1ccc(Cl)cc1
Second: C=CCn1c(SCn2nnc3ccccc3c2=O)nnc1-c1ccc(Cl)cc1
The fluorescence intensity of the first is lower: 3690 for the first, 15200 for the second.

Compared with COc1ccc(C(C)(O)c2nc(-c3ccc(C)c(C)c3)cs2)cc1 (centres undefined), COc1ccc(C(C)(NC(C)=O)c2nc(-c3ccc(S(C)(=O)=O)cc3)cs2)cc1 (centres undefined) is lower in fluorescence intensity: 3400 for the first, 2940 for the second.

Compared with O=C(Cn1cc(C(F)(F)F)ccc1=O)N/N=C/c1ccc(Cl)cc1Cl, CN(C)C(=O)c1cccn(Cc2cccc(C(F)(F)F)c2)c1=O is higher in fluorescence intensity: 1980 for the first, 4630 for the second.

First: C=CCOc1ccccc1/C=N/NC(=O)Cc1ccccc1
Second: CC(=O)Nc1cccc(-c2ccnc3c2CC(C)(C(=O)NCc2ccccc2)O3)c1 (centres undefined)
The fluorescence intensity of the first is higher: 4140 for the first, 3920 for the second.

Compared with COC(=O)c1ccc2nc(C3CCCCC3)c(Cc3cccc(F)c3)n2c1, COC(=O)c1ccc2nc(-c3ccc(Cl)cc3)c(Cc3cccc(F)c3)n2c1 is higher in fluorescence intensity: 4850 for the first, 6340 for the second.

Going from Clc1ccc(CSc2nnc([C@@H]3CCCN3)o2)cc1 to O=C(NCc1nnnn1-c1ccc(Cl)cc1)c1ccc([N+](=O)[O-])o1, the fluorescence intensity falls from 6580 to 3830.

Compared with CCOC(=O)C1=CCC2C(=O)N(Cc3ccccc3)C(=O)C12 (centres undefined), COC(=O)[C@]12CCCCC=C1N(Cc1ccccc1)C(=O)[C@H](CC(=O)NCc1ccc(C)o1)C2 is higher in fluorescence intensity: 4910 for the first, 5960 for the second.

Going from CCOC(=O)C1CCN(c2ncnc3c2c(-c2ccccc2)cn3-c2ccc(C)cc2)CC1 to CCn1cc(C(=O)N2CC=C(c3ccccc3)CC2)c(=O)c2ccc(C)nc21, the fluorescence intensity rises from 3930 to 11100.

Compared with CCOC(=O)C1CCN(Cc2nnc(-c3cccc(Br)c3)o2)CC1, CNc1cncc(-c2cccc(C(=O)N3CCOCC3)c2)n1 is higher in fluorescence intensity: 3660 for the first, 3830 for the second.

Going from O=C(CSc1nc2cccc(F)c2c(=O)n1-c1ccccc1)Nc1ccc2c(c1)CCC2 to O=C(c1cc(-c2ccc(Cl)cc2)on1)N1CCN(c2ccccc2)CC1, the fluorescence intensity falls from 4620 to 4120.

Going from C=CCn1c(SCC(=O)NCC2CCCO2)nc2sc(C)c(C)c2c1=O (centres undefined) to C=CCn1c(SCc2c(C)noc2C)nc2sc3c(c2c1=O)CCC(C)C3 (centres undefined), the fluorescence intensity falls from 5940 to 2390.

First: COc1ccccc1C1CC(=O)n2c(nc(-c3ccccc3)c2-c2ccccc2)S1 (centres undefined)
Second: CCCCCc1c(-c2cccc(Br)c2)ncn1CCc1ccccc1OC
The fluorescence intensity of the first is lower: 1950 for the first, 5900 for the second.

First: O=C(CSC1=Nc2ccccc2C2=NC(c3ccccc3)C(=O)N12)NCC1CCCO1 (centres undefined)
Second: NC(=O)CSC1=Nc2ccccc2C2=NC(CCC(=O)NCc3ccc(F)cc3)C(=O)N12 (centres undefined)
The fluorescence intensity of the first is lower: 2380 for the first, 3100 for the second.

Compared with CCCCNC(=O)C[C@@H]1C[C@@]2(C(=O)OCC)CCC=C2N(Cc2cccc3ccccc23)C1=O, Cc1ccccc1SCC(=O)OCC(=O)N1CC(=O)Nc2ccccc21 is lower in fluorescence intensity: 5990 for the first, 3940 for the second.

Compared with OCCc1ccc(NCCc2ccco2)cc1, Cc1nc2c(-c3ccc(F)cc3)c(C)nn2c(C)c1CCC(=O)NCc1ccco1 is lower in fluorescence intensity: 6000 for the first, 5410 for the second.

Compared with CC(=O)Nc1cccc(-c2cc3nc(NCc4cccnc4)n(C)c(=O)c3s2)c1, COc1cccc(CNc2nc(NCc3cccs3)nc3ccsc23)c1 is higher in fluorescence intensity: 3710 for the first, 3840 for the second.

Compared with Nc1nnc(SCn2nnc3ccccc3c2=O)s1, COc1ccccc1C1C(C(N)=O)=C(C)Nc2nc(CCCO)nn21 (centres undefined) is lower in fluorescence intensity: 4300 for the first, 3450 for the second.

Compared with Cc1cc2nc(-c3ccc(F)cc3)c(Cc3ccsc3)n2c(C)c1Br, COc1ccc(-c2nc3ccc(Br)cn3c2Cc2ccc(C)cc2)cc1OC is lower in fluorescence intensity: 4760 for the first, 4350 for the second.

First: COc1ccc(NC(=O)C2CCN(S(=O)(=O)c3ccc4[nH]c(=O)oc4c3)CC2)c(OC)c1
Second: COC(=O)c1ccccc1NC(=O)C1CC(=O)N(c2ccc(OC)cc2)C1 (centres undefined)
The fluorescence intensity of the first is higher: 4520 for the first, 3990 for the second.

First: C/C=C/C(=O)Nc1ccc(N2CCN(c3ccc(C(F)(F)F)cn3)CC2)nc1
Second: COc1ccc(-c2cc(C(=O)N3CCN(c4ccc(F)cc4)CC3)no2)cc1
The fluorescence intensity of the first is lower: 5380 for the first, 6330 for the second.

Compared with O=C(NCc1ccco1)c1ccc(Cn2c(=O)c3sccc3n(Cc3ccc(F)cc3)c2=O)cc1, O=C(Cc1ccc(-n2c(=O)c3sccc3n(Cc3ccc(F)cc3)c2=O)cc1)NCc1ccco1 is higher in fluorescence intensity: 5200 for the first, 5860 for the second.

Going from CC(C)CC(=O)Nc1nnc(S(=O)(=O)N(C)c2ccc(Cl)cc2)s1 to CCC(=O)Nc1nnc(S(=O)(=O)N(CC(C)C)c2ccccc2)s1, the fluorescence intensity falls from 4020 to 3230.

Compared with Oc1cccc2cc(-c3ccncc3)cnc12, O=C(NCCc1ccccn1)c1cccnc1Oc1ccc(Cl)cc1 is higher in fluorescence intensity: 2990 for the first, 5560 for the second.

Compared with CCCCOC(=O)NCN1C(=O)C2C3C=CC(C3)C2C1=O (centres undefined), Cc1cccc(C(=O)OCC(=O)Nc2sccc2C(N)=O)c1C is higher in fluorescence intensity: 3370 for the first, 3570 for the second.

Going from COC(=O)C1=C(C(=O)c2ccc(C)cc2)C(c2ccccc2)n2nnnc2N1 (centres undefined) to CCn1c(CNC(=O)c2ccc(OC)c(OC)c2)nnc1SCC(=O)Nc1ccccc1, the fluorescence intensity rises from 2650 to 11100.

Going from CCOc1ccc2sc(NS(=O)(=O)c3ccc(N)cc3)nc2c1 to CCOc1ccc(S(=O)(=O)Nc2nccs2)cc1, the fluorescence intensity rises from 3350 to 4450.

Going from CCOC(=O)C(Sc1ncc(C#N)c(N)n1)C(C)C (centres undefined) to COC(=O)c1ccc(NC(=O)CSc2nnc(C3CC3)n2C)cc1, the fluorescence intensity rises from 2490 to 5470.

Compared with COC(=O)Nc1ccc(S(=O)(=O)N(C)CC(F)(F)C(F)F)cc1, Cc1ccc(S(=O)(=O)N(C)CC(=O)OCC(=O)N2CC(=O)Nc3ccccc32)cc1 is higher in fluorescence intensity: 3990 for the first, 4160 for the second.

First: COc1ccc(-c2cc3nc(C)c(CCC(=O)NC(C)CCc4ccco4)c(C)n3n2)c(OC)c1 (centres undefined)
Second: COc1ccc(S(=O)(=O)n2cnc3ccccc32)c(C)c1
The fluorescence intensity of the first is higher: 3850 for the first, 3080 for the second.

First: COc1ccc(C(=O)N2CCCCC2c2cc(C(=O)Nc3ccc(F)c(Cl)c3)no2)cc1 (centres undefined)
Second: COc1ccc(C2CC(c3cccc(OC)c3)=NN2c2ccc(S(N)(=O)=O)cc2)cc1 (centres undefined)
The fluorescence intensity of the first is higher: 3750 for the first, 3270 for the second.

First: CC1(C(=O)NCc2ccc(F)c(F)c2)Cc2c(-c3ccc4c(c3)OCO4)ccnc2O1 (centres undefined)
Second: CCN(CC)CCN(C)C(c1ccnc2ccccc12)c1nnnn1-c1ccc2c(c1)OCCO2 (centres undefined)
The fluorescence intensity of the first is lower: 2890 for the first, 4670 for the second.

Going from Cc1nc(C(F)(F)F)ccc1C(=O)N1CCC1(C)C(=O)NS(=O)(=O)c1ccc(F)cc1F (centres undefined) to O=c1c([N+](=O)[O-])cccn1Cc1ccc(F)cc1Cl, the fluorescence intensity rises from 3750 to 4380.

Compared with Nc1ncnc2c1ncn2[C@@H]1O[C@H](C(=O)N2CCCN(Cc3ccccc3F)CC2)[C@@H](O)[C@H]1O, Cc1c(C#N)c2ncn(CC#N)c(=O)c2n1-c1ccccc1 is lower in fluorescence intensity: 5460 for the first, 2670 for the second.

CN(C)c1nccc(NCc2ccccc2)c1C#N gave a fluorescence intensity of 2510.

Reference: PubChem BioAssay AID624483 (NMMLSC, 2012)
